Results on five molecules are retold here after PubChem BioAssay AID493170 (National Center for Advancing Translational Sciences (NCATS), 2011).

Results filed as inconclusive are left out. Values without a mark were called inactive. The source made the active and inactive calls. Calls follow the shape of the dose curve; as a rule, active = well fitted inhibition curve with a large enough effect; inconclusive = small, poorly fitted or top-dose-only effect, or effect the other way; inactive = flat fitted curve, though single readings scatter.
% is scaled to controls: 0 for no effect and ±100 for the full control effect; potency is read from the fitted curve at half-maximal effect.

In the experiment the target is Ubiquitin carboxyl-terminal hydrolase 2 (Homo sapiens) (UniProt O75604). Kind of experiment: Ub-rhodamine 110 based assay for inhibitors Ubiquitin-specific Protease USP2a. Also: nearly all actives have a fitted effect of over 50% in size. Conditions: USP2a Ub-rhodamine110 cleavage, fluorescence; series mostly up to 38.3 µM; activity change, negative = inhibition: at the top concentration. A digest of the protocol: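 Kinetic fluorescence (485/531 nm) read each minute over 7 min after adding Ub-Rhod110 (150 nM final) to USP2a (5 nM final). The enzyme had 30 min RT exposure to compounds beforehand in Tris pH 8.0 buffer with CaCl2, CHAPS and beta-ME.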
Sequence of Ubiquitin carboxyl-terminal hydrolase 2 (Homo sapiens) (O75604 whole entry, looked up): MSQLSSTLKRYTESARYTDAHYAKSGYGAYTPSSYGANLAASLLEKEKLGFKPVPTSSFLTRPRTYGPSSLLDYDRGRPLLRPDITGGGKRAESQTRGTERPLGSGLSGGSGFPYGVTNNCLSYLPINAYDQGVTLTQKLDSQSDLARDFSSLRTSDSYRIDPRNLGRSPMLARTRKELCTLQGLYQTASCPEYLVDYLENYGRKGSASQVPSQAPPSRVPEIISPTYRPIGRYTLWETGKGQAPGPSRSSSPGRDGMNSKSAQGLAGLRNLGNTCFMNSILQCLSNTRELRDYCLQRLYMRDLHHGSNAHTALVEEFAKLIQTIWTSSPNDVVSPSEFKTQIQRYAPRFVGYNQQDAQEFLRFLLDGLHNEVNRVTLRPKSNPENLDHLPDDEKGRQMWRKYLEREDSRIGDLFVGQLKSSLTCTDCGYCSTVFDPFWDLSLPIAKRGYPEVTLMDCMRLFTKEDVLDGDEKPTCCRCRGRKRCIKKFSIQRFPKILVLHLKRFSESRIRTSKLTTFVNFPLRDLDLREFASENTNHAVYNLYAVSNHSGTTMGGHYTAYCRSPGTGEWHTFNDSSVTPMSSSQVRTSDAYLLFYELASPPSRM
On to `c1coc(CNC2CCCCCCC2)c1`, for which the “activity change, negative = inhibition” value is -3.41%. As for `CCc1cc2cccc(C)c2nc1SCC(=O)N1CCN(C(=O)c2ccco2)CC1`, the “activity change, negative = inhibition” value was -16.4%. For the molecule `CSc1ccc(NC(=O)CSc2nc3[nH]c(=O)cc(O)c3s2)cc1`, the Potency was 5.62 µM (active).

Regarding `N#Cc1c(-c2cccs2)nc(SCc2ccc(Cl)cc2)[nH]c1=O`, the Potency is 10 µM (active). Regarding `Cc1cc(-c2csc(NC(=O)c3ccc(=O)[nH]c3)n2)c(C)n1Cc1ccccc1`, the Potency was 12.6 µM (active).
